Laboratory results from the supplement of paper PMC8728848.
This excerpt belongs to a sample that is enriched for the strongest signals.

Assays:
Assay in all cases: glycan array binding signal (z-score within array); higher = stronger binding
Settings in all cases: glycan notation: IUPAC condensed, linker removed
Fuc(a1-2)Gal(b1-3)GalNAc = target: Fuc(a1-2)Gal(b1-3)GalNAc
Summary of the method: (§1)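 The Consortium for Functional Glycomics database supplied 3228 glycan arrays, of which those lacking an available protein sequence were dropped. The binding signal, a within-array Z-score, was averaged across arrays of the same protein sequence and across linkers. Negative scores can be read as non-binding.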

[1] = target: Fuc(a1-2)Gal(b1-4)GlcNAc(b1-6)GalNAc
Summary of the method: as §1

[2] = target: Fuc(a1-2)Gal(b1-4)[Fuc(a1-3)]GlcNAc(b1-3)GalNAc
Summary of the method: as §1

Fuc(a1-2)[Gal(a1-3)]Gal = target: Fuc(a1-2)[Gal(a1-3)]Gal
Summary of the method: as §1

[3] = target: Fuc(a1-2)[Gal(a1-3)]Gal(b1-3)GalNAc
Summary of the method: as §1

[4] = target: Fuc(a1-2)[Gal(a1-3)]Gal(b1-4)GlcNAc(b1-6)GalNAc
Summary of the method: as §1

[5] = target: Fuc(a1-2)[GalNAc(a1-3)]Gal(b1-3)GalNAc(a1-3)[Fuc(a1-2)]Gal(b1-4)GlcNAc
Summary of the method: as §1

[6] = target: Fuc(a1-2)[GalNAc(a1-3)]Gal(b1-4)Glc
Summary of the method: as §1

[7] = target: Fuc(a1-2)[GalNAc(a1-3)]Gal(b1-4)GlcNAc(b1-2)Man
Summary of the method: as §1

[8] = target: Fuc(a1-2)[GalNAc(a1-3)]Gal(b1-4)[Fuc(a1-3)]GlcNAc
Summary of the method: as §1

[9] = target: Fuc(a1-2)[GalNAc(a1-4)]Gal(b1-4)GlcNAc
Summary of the method: as §1

[10] = target: Fuc(a1-2)[GalNAc(b1-3)]Gal
Summary of the method: as §1

[11] = target: Fuc(a1-3)[Gal(b1-4)]GlcNAc(b1-2)Man(a1-6)[Gal(b1-4)GlcNAc(b1-2)Man(a1-3)]Man(b1-4)GlcNAc(b1-4)GlcNAc
Summary of the method: as §1

[12] = target: Gal(a1-3)Gal(b1-3)GlcNAc(b1-6)GalNAc
Summary of the method: as §1

[13] = target: Gal(a1-3)Gal(b1-3)[Fuc(a1-4)]GlcNAc(b1-2)Man(a1-3)[Gal(a1-3)Gal(b1-3)[Fuc(a1-4)]GlcNAc(b1-2)Man(a1-6)]Man(b1-4)GlcNAc(b1-4)GlcNAc
Summary of the method: as §1

[14] = target: Gal(a1-3)Gal(b1-4)GlcNAc(b1-2)Man(a1-3)[Gal(a1-3)Gal(b1-4)GlcNAc(b1-2)Man(a1-6)]Man(b1-4)GlcNAc(b1-4)GlcNAc
Summary of the method: as §1

[15] = target: Gal(a1-3)Gal(b1-4)GlcNAc(b1-6)GalNAc
Summary of the method: as §1

[16] = target: Gal(a1-4)Gal(b1-4)GlcNAc(b1-2)Man(a1-3)[Gal(a1-4)Gal(b1-4)GlcNAc(b1-2)Man(a1-6)]Man(b1-4)GlcNAc(b1-4)GlcNAc
Summary of the method: as §1

[17] = target: Gal(b1-3)GlcNAc(b1-6)GalNAc
Summary of the method: as §1

Gal(b1-4)GlcNAc = target: Gal(b1-4)GlcNAc
Summary of the method: as §1

[18] = target: Gal(b1-4)GlcNAc(b1-3)Gal(b1-4)Glc
Summary of the method: as §1

[19] = target: Gal(b1-4)GlcNAc(b1-3)Gal(b1-4)GlcNAc(b1-3)GalNAc
Summary of the method: as §1

[20] = target: Gal(b1-4)GlcNAc(b1-6)Gal(b1-4)GlcNAc(b1-6)GalNAc
Summary of the method: as §1

[21] = target: Gal(b1-4)GlcNAc(b1-6)GalNAc
Summary of the method: as §1

GalNAc(b1-3)Gal = target: GalNAc(b1-3)Gal
Summary of the method: as §1

[22] = target: GalNAc(b1-3)Gal(a1-6)Gal(b1-4)Glc
Summary of the method: as §1

[23] = target: GalNAc(b1-4)GlcNAc(b1-3)GalNAc(b1-4)GlcNAc
Summary of the method: as §1

[24] = target: GlcNAc(a1-4)Gal(b1-3)GlcNAc
Summary of the method: as §1

[25] = target: GlcNAc(b1-3)Gal(b1-4)GlcNAc(b1-3)Gal(b1-4)GlcNAc
Summary of the method: as §1

[26] = target: GlcNAc(b1-3)Gal(b1-4)GlcNAc(b1-3)GalNAc
Summary of the method: as §1

B1: MGL6A (Homo sapiens) (protein)
chain: MTRTYENFQYLENKVKVQGFKNGPLPLQSLLQRLCSGPCHLLLSLGLGLLLLVIICVVGFQNSKFQRDLVTLRTDFSNFTSNTVAEIQALTSQGSSLEETIASLKAEVEGFKQERQAVHSEMLLRVQQLVQDLKKLTCQVATLNNNGEEASTEGTCCPVNWVEHQDSCYWFSHSGMSWAEAEKYCQLKNAHLVVINSREEQNFVQKYLGSAYTWMGLSDPEGAWKWVDGTDYATGFQNWKPGQPDDWQGHGLGGGEDCAHFHPDGRWNDDVCQRPYHWVCEAGLGQTSQESH
For B1, which “glycan array binding signal (z-score)” value (Fuc(a1-2)Gal(b1-3)GalNAc) is on record?
Its value is -0.261.

And the “glycan array binding signal (z-score)” value [1]?
Its value is 4.02.

What about the “glycan array binding signal (z-score)” value [2] of the same binder?
The value was -0.238.

What about the “glycan array binding signal (z-score)” value (Fuc(a1-2)[Gal(a1-3)]Gal) of the same binder?
The value was -0.261.

And the “glycan array binding signal (z-score)” value [3]?
The value was -0.249.

And the “glycan array binding signal (z-score)” value [4]?
Its value is -0.27.

What about the “glycan array binding signal (z-score)” value [5] of the same binder?
Its value is 0.966.

What about the “glycan array binding signal (z-score)” value [6] of the same binder?
Its value is 0.534.

What about the “glycan array binding signal (z-score)” value [7] of the same binder?
Its value is -0.017.

And the “glycan array binding signal (z-score)” value [8]?
Its value is -0.22.

And the “glycan array binding signal (z-score)” value [9]?
The value was 4.68.

What about the “glycan array binding signal (z-score)” value [10] of the same binder?
The value was 4.73.

And the “glycan array binding signal (z-score)” value [11]?
The value was 1.06.

And the “glycan array binding signal (z-score)” value [12]?
Its value is 4.29.

What about the “glycan array binding signal (z-score)” value [13] of the same binder?
The value was -0.221.

What about the “glycan array binding signal (z-score)” value [14] of the same binder?
Its value is -0.225.

What about the “glycan array binding signal (z-score)” value [15] of the same binder?
The value was 4.16.

What about the “glycan array binding signal (z-score)” value [16] of the same binder?
The value was -0.244.

And the “glycan array binding signal (z-score)” value [17]?
The value was 3.91.

What about the “glycan array binding signal (z-score)” value (Gal(b1-4)GlcNAc) of the same binder?
Its value is -0.075.

And the “glycan array binding signal (z-score)” value [18]?
Its value is -0.284.

What about the “glycan array binding signal (z-score)” value [19] of the same binder?
The value was -0.303.

What about the “glycan array binding signal (z-score)” value [20] of the same binder?
Its value is -0.256.

What about the “glycan array binding signal (z-score)” value [21] of the same binder?
Its value is 4.67.

What about the “glycan array binding signal (z-score)” value (GalNAc(b1-3)Gal) of the same binder?
Its value is 4.13.

And the “glycan array binding signal (z-score)” value [22]?
Its value is 4.47.

What about the “glycan array binding signal (z-score)” value [23] of the same binder?
Its value is 3.79.

What about the “glycan array binding signal (z-score)” value [24] of the same binder?
The value was -0.306.

And the “glycan array binding signal (z-score)” value [25]?
Its value is 0.5.

And the “glycan array binding signal (z-score)” value [26]?
The value was -0.327.
